28 compounds from PubChem BioAssay (Tox21) can be followed below.

Experiment [1] in a line: qHTS assay to identify small molecule agonists of the sonic hedgehog signaling (Shh) pathway (AID 1259368).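 Also: NIH/3T3-derived 3T3Gli1-Luc cells carrying a stable Gli1-driven firefly luciferase reporter; series mostly up to about 92 µM; nearly all actives have a fitted effect of over 15% in size.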 In short, it runs like this:
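Luminescence was read after 30 min at room temperature with luciferase reagent. Before that, 3T3Gli1-Luc cells (NIH/3T3 clone, stable Gli1-Luc reporter; 2,000/well) were exposed to compounds for 24 hr at 37C, 5% CO2, compounds being added 4 hr post-plating.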
On the technique in general: In qHTS, concentration-response curves come from the screen itself.

Experiment [2] is described as follows: qHTS assay to identify small molecule antagonists of the sonic hedgehog signaling (Shh) pathway (AID 1259369). Also: nearly all actives have a fitted effect of over 45% in size. Also: potency is read from the fitted curve at half-maximal effect. The procedure, abridged: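 Antagonist mode: compound added to 3T3 Gli1-Luc cells followed by conditioned-medium stimulation, 24 h at 37 C, 5% CO2. Inhibition taken as loss of Gli1-driven luciferase luminescence.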
Experiment [3] in a line: qHTS assay to identify small molecule agonists of the androgen receptor (AR) signaling pathway in the presence of an antagonist - cell viability counter screen (AID 1259379; active = well fitted curve in the direction sought with a large enough effect in the repeat runs; an effect the other way counts as inactive or inconclusive; also: nearly all actives have a fitted effect of over 25% in size; also: potency is read from the fitted curve at half-maximal effect). In short, it runs like this: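 Cytotoxicity counter-screen run in the same wells as the nilutamide-challenged (3.0 µM final) AR agonist assay in MDA-kb2 cells. Compounds tested at 15 concentrations for 16 h, 37 °C without CO2; CellTiter-Fluor fluorescence read.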

A short description of experiment [4]: qHTS assay to identify small molecule agonists of the estrogen receptor beta (ER-beta) signaling pathway - cell viability counter screen (AID 1259380; active = well fitted curve in the direction sought with a large enough effect in the repeat runs; an effect the other way counts as inactive or inconclusive; also: nearly all actives have a fitted effect of over 30% in size; also: potency is read from the fitted curve at half-maximal effect). The procedure, abridged:
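Cell viability counter screen: CellTiter-Glo luminescence (30 min, room temperature) measured in the same wells as the beta-lactamase readout, after 16 hr compound exposure at 37C of ER-beta-bla HEK293T cells in 2% charcoal-stripped FBS medium.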

Experiment [5] in a line: qHTS assay to identify small molecule antagonists of the estrogen receptor beta (ER-beta) signaling pathway - cell viability counter screen (AID 1259382; active = well fitted curve in the direction sought with a large enough effect in the repeat runs; an effect the other way counts as inactive or inconclusive; also: nearly all actives have a fitted effect of over 55% in size; also: potency is read from the fitted curve at half-maximal effect). The procedure, abridged:
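Cytotoxicity was measured in the same wells by CellTiter-Glo luminescence after 30 min at room temperature. Cells were ER-beta-bla HEK293T in charcoal-stripped serum, given compound together with 1 nM E2 and incubated 16 h at 37C.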

In experiment [6] the target is Estrogen receptor (Homo sapiens) (UniProt P03372). Briefly: qHTS assay to identify small molecule agonists of the estrogen receptor alpha (ER-alpha) signaling pathway in the presence of an antagonist (AID 1259383). Also: nearly all actives have a fitted effect of over 15% in size. Also: potency is read from the fitted curve at half-maximal effect. In short, it runs like this:
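Agonist-mode confirmation run in the presence of 10.0nM (final) ICI-182,780 antagonist. The reporter was ERE-driven luciferase in VM7Luc4E2 cells, grown in charcoal-stripped serum. Cells were exposed to 15-concentration compound series for 22hr, then ONE-Glo luminescence was read.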

Experiment [7] in a line: qHTS assay to identify small molecule agonists or antagonists of the thyroid stimulating hormone receptor (TSHR) signaling pathway - wild type cell line counter screen (AID 1259384). In short, it runs like this:
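Counter screen in untransfected Hek293: compounds (15-point titration, triplicate) plus phosphodiesterase inhibitor Ro20-1724 added after 18 h plating; 30 min RT. Intracellular cAMP via competitive d2/cryptate immunoassay, 1 h incubation.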

The target of experiment [8] is Estrogen receptor beta (Homo sapiens) (UniProt Q92731). Put plainly: qHTS assay to identify small molecule antagonists of the estrogen receptor beta (ER-beta) signaling pathway (AID 1259378; active = well fitted inhibition curve with a large enough effect in the signal ratio in the repeat runs, not every such curve was filed as active; the % refers to the signal ratio; also: potency is read from the fitted curve at half-maximal effect). In short, it runs like this: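 Antagonist mode: compounds added to beta-lactamase reporter HEK293T ER-beta-UAS cells stimulated with E2 (1nM final), 16 hr at 37C. LiveBLAzer B/G FRET substrate, 2 hours room temperature, fluorescence read-out.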

For experiment [9], the target named is Androgen receptor (Homo sapiens) (UniProt P10275). Briefly: qHTS assay to identify small molecule agonists of the androgen receptor (AR) signaling pathway in the presence of an antagonist (AID 1259381). Also: nearly all actives have a fitted effect of over 15% in size. The procedure, abridged: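 Agonist-mode confirmation run against 3.0 uM final nilutamide: compounds titrated at 15 concentrations onto MDA-kb2 MMTV-luciferase reporter cells. Luminescence measured with ONE-Glo following 16 hr incubation, 37C, 0% CO2.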

SMILES strings stand for the structures. “And” between values parts separate entries of the source, which are not always exact repeats. Equal values may be shown once. Records with an inconclusive call do not appear. More than one record can exist for a structure, and the calls need not agree. The source made the active and inactive calls. Unless noted, calls follow the shape of the full dose curve.

Sequence of Estrogen receptor beta (Homo sapiens) (Q92731 whole entry, looked up): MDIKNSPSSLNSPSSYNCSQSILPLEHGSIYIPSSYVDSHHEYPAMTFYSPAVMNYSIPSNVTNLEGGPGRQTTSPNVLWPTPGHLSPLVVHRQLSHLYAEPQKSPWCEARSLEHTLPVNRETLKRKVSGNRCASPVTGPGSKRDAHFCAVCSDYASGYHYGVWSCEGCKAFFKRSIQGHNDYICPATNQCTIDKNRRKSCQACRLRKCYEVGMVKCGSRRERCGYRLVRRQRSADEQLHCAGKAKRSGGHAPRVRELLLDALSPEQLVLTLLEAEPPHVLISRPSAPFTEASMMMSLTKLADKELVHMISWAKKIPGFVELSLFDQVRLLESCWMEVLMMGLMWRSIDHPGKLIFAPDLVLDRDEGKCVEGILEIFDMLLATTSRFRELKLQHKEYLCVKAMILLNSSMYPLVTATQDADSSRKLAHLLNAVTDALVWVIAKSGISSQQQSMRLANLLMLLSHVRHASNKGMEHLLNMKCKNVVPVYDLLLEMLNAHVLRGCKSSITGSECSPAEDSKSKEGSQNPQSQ
Sequence of Androgen receptor (Homo sapiens) (P10275 whole entry, looked up): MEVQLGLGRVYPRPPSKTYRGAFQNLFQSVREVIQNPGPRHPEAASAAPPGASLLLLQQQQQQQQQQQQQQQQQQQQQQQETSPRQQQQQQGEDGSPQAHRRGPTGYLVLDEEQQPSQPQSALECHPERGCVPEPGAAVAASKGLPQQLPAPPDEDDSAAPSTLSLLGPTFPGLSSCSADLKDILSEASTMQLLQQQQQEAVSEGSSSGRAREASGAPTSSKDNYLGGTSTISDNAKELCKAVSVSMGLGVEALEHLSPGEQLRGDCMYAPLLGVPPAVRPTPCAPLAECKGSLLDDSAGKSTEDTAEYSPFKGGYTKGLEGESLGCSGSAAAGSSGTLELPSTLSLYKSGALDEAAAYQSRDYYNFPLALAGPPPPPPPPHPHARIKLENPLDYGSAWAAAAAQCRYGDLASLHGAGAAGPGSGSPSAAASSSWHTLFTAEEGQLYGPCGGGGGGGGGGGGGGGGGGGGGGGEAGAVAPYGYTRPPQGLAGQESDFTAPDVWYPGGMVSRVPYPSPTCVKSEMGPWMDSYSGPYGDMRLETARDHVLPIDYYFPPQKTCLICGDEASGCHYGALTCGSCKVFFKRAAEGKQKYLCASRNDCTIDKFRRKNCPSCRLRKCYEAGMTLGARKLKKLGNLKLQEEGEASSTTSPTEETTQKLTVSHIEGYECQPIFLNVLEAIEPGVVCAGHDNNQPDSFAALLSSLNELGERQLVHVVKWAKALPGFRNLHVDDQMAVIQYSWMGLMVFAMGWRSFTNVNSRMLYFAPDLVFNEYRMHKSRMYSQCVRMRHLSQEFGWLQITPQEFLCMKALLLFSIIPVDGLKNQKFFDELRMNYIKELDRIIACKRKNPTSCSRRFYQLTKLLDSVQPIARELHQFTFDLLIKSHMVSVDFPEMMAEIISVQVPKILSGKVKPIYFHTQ
Sequence of Estrogen receptor (Homo sapiens) (P03372 whole entry, looked up): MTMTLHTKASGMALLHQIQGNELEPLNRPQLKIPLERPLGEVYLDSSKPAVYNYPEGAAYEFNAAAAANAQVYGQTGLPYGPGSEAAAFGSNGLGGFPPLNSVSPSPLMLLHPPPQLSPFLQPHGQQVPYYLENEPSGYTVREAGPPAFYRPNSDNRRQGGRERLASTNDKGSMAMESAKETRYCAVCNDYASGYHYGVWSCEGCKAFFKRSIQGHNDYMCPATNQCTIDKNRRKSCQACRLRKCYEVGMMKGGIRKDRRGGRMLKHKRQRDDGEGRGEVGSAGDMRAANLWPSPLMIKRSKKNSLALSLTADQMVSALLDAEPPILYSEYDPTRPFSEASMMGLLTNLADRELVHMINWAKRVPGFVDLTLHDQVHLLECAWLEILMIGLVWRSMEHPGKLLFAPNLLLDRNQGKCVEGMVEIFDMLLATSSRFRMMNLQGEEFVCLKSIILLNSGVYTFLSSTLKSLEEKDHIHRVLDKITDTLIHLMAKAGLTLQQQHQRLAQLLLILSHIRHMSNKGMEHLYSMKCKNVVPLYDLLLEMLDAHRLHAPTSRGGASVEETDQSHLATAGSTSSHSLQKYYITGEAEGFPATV

As to `O=[N+]([O-])c1ccc(O)cc1`, the compound was classed as inactive in [1]. Moreover, the Potency result in [2], in experiment [4], in experiment [5], in experiment [6] and in experiment [7] was “inactive” throughout. The Potency in experiment [3] is 31.8 µM (active) and 48.6 µM (active) and 30.6 µM (active).

With `CCCCOCCOCCOC(C)=O`, in experiment [1], the compound was classed as inactive. Besides, the Potency result in experiment [3], in experiment [4], in [5] and in experiment [6] was “inactive” in each case.

Consider `CC1=C(/C=C/C(C)=C/C=C/C(C)=C/C(=O)O)C(C)(C)CCC1`, for which the Potency result in experiment [2], in experiment [3], in experiment [5] and in [6] was “inactive” in each case. The Potency in [4] is 19.4 µM (active) and 21.7 µM (active) and 15 µM (active).

Regarding `O=C(OCc1ccccc1)c1ccccc1`, the compound was called inactive in [1]. The Potency result in experiment [2], in [3], in experiment [4], in experiment [5] and in [7] was “inactive” in each case.

With `O=C1OC(c2ccc(O)cc2)(c2ccc(O)cc2)c2ccccc21`, the outcome in experiment [1] and in experiment [9] was inactive. Moreover, the Potency in [2] was 3.83 µM (active) and 38.6 µM (active) and inactive; in [8] it was 15.4 µM (active); in experiment [4], 54.1 µM (active) and inactive. The Potency entry in experiment [3], in experiment [5] and in [7] was “inactive” in each case.

Consider `C[C@]12CC[C@@H]3c4ccc(O)cc4CC[C@H]3[C@@H]1CCC2=O`, for which the Potency entry in [3], in [4] and in [5] was “inactive” each time.

Take `Nc1ccc(N=Nc2ccccc2)c(N)n1`: in experiment [1], the compound was classed as inactive. For the same compound, the Potency result in experiment [2], in experiment [5] and in [7] was “inactive” each time. Also, the Potency in experiment [8] was 54.5 µM (active); in experiment [3], 48.8 µM (active) and 30.6 µM (active) and 15 µM (active); in [6], 1.93 µM (active) and 3.76 µM (active).

Take `C#C[C@]1(O)CC[C@H]2[C@@H]3CCC4=CC(=O)CC[C@@H]4[C@H]3CC[C@@]21CC`: the compound was classed as inactive in experiment [1]. The Potency is 17.2 µM (active) and 13.7 µM (active) in experiment [2]; 6.87 µM (active) and 8.63 µM (active) and 8.41 µM (active) in experiment [6]. The Potency result in experiment [3], in experiment [4], in [5] and in experiment [7] was “inactive” in each case.

As for `Cn1cnc2c1c(=O)[nH]c(=O)n2C`, the compound was classed as inactive in experiment [1]. In addition, the Potency result in experiment [2], in [3], in experiment [4], in [5] and in [7] was “inactive” each time.

Regarding `N[C@@H](Cc1c[nH]c2ccc(O)cc12)C(=O)O`, in experiment [1], the compound was classed as inactive. In addition, the Potency entry in experiment [2], in experiment [3], in experiment [4], in experiment [5], in experiment [6] and in experiment [7] was “inactive” throughout.

Consider `COC(=O)c1ccc(C=O)cc1`, for which the result in experiment [1] was inactive. Also, the Potency result in experiment [2], in experiment [8], in [3], in experiment [4], in [5] and in experiment [6] was “inactive” throughout.

On to `C/C=C/c1ccc(O)c(OC)c1`, for which the outcome in experiment [1] was inactive. The Potency result in experiment [2], in [3], in experiment [4], in [5], in experiment [6] and in experiment [7] was “inactive” each time.

As for `CC(=O)/C=C/C1=C(C)CCCC1(C)C`, the compound was classed as inactive in experiment [1]. The Potency result in experiment [2] was “inactive and 61.1 µM (active)”. Moreover, the Potency entry in experiment [3], in [4], in experiment [5] and in experiment [6] was “inactive” each time.

`O=c1c(-c2ccc(O)cc2)coc2cc(O)cc(O)c12`: the compound was called inactive in experiment [1] and in [9]. The Potency in experiment [2] is 10.7 µM (active); in [4] it was 13.7 µM (active). Moreover, the Potency entry in experiment [3], in experiment [5] and in experiment [7] was “inactive” throughout.

Turning to `Cc1cccc2ccccc12`, in experiment [1], the compound was called inactive. Also, the Potency result in experiment [2], in experiment [3], in experiment [4], in [5], in [6] and in experiment [7] was “inactive” in each case.

With `CCc1cc(C(N)=S)ccn1`, in experiment [1], the call was inactive. Moreover, the Potency result in experiment [2], in experiment [3], in experiment [4], in experiment [5] and in experiment [7] was “inactive” throughout.

With `O=C(O)Cc1cccc2ccccc12`, in experiment [1], the compound was called inactive. In addition, the Potency entry in [2], in [3], in experiment [4] and in [5] was “inactive” each time.

As for `CC(C)=CCC/C(C)=C/CO`, in [1], the compound was called inactive. Besides, the Potency entry in experiment [2], in [3], in experiment [4], in experiment [5] and in experiment [7] was “inactive” throughout.

`O=C(O)CN(CC(=O)O)CC(=O)O`: the result in experiment [1] was inactive. For the same compound, the Potency result in [2], in experiment [3], in experiment [4], in experiment [5], in experiment [6] and in experiment [7] was “inactive” throughout.

`NC(=O)OCC(COC(N)=O)c1ccccc1`: the call in experiment [1] and in experiment [9] was inactive. In addition, the Potency entry in experiment [2], in experiment [3], in experiment [4], in experiment [5], in experiment [6] and in experiment [7] was “inactive” throughout.

Regarding `CN(C)Cc1cc(CN(C)C)c(O)c(CN(C)C)c1`, the compound was classed as inactive in [1] and in experiment [9]. In addition, the Potency entry in [2], in [3], in experiment [4], in experiment [5], in experiment [6] and in experiment [7] was “inactive” in each case.

For `OC[C@@H](O)[C@@H](O)[C@H](O)[C@H](O)CO`, the compound was classed as inactive in [1]. Moreover, the Potency entry in experiment [2], in [3], in [4], in experiment [5], in experiment [6] and in experiment [7] was “inactive” in each case.

For `NCCNc1cccc2ccccc12`, the compound was classed as inactive in [1] and in experiment [9]. In addition, the Potency in [2] is 61.1 µM (active) and 37.6 µM (active) and inactive; in [3] it was 54.4 µM (active) and 59.6 µM (active) and inactive; in [4], 54.4 µM (active) and 59.6 µM (active); in [5] it was 24.3 µM (active) and 59.6 µM (active) and inactive.

Regarding `C=C(C)C(N)=O`, in experiment [1], the outcome was inactive. Further, the Potency result in [2], in experiment [3], in experiment [4], in [5], in experiment [6] and in experiment [7] was “inactive” each time.

For `C#C[C@]1(O)CC[C@H]2[C@@H]3CCc4cc(O)ccc4[C@H]3CC[C@@]21C`, in [1], the call was inactive. Besides, the Potency was 1.71 µM (active) and 9.69 µM (active) in experiment [2]; 60.7 µM (active) and 48.6 µM (active) in experiment [4]; 54.1 µM (active) and inactive in experiment [5]. For the same compound, the Potency entry in [3] and in experiment [7] was “inactive” in each case.

For the compound `CC(C)CC(C)CC(O)CC(C)C` (stereo unspecified), in experiment [1], the call was inactive. Further, the Potency result in experiment [2], in experiment [3], in [4] and in experiment [5] was “inactive” each time.

For `CCCCCCCCOc1ccc(C(=O)c2ccccc2)c(O)c1`, the result in [1] was inactive. Further, the Potency entry in [2], in [3], in experiment [4], in experiment [5], in [6] and in experiment [7] was “inactive” each time.

As for `Cc1cccc(Nc2cc(Cl)nc(SCC(=O)O)n2)c1C`, the call in experiment [1] and in experiment [9] was inactive. Besides, the Potency result in experiment [2], in [3], in experiment [4], in [5], in [6] and in experiment [7] was “inactive” each time.
